“And” between values parts separate entries of the source, which are not always exact repeats. Equal values may be shown once. Non-standard residues stand in square brackets, D forms with d. Residues, ends and D or L forms follow the SMILES beside them. Nle = CCCC[C@H](N)C(=O)O
Target: T1, Transcription intermediary factor 1-alpha (Homo sapiens) (UniProt O15164)
T1 sequence (whole entry): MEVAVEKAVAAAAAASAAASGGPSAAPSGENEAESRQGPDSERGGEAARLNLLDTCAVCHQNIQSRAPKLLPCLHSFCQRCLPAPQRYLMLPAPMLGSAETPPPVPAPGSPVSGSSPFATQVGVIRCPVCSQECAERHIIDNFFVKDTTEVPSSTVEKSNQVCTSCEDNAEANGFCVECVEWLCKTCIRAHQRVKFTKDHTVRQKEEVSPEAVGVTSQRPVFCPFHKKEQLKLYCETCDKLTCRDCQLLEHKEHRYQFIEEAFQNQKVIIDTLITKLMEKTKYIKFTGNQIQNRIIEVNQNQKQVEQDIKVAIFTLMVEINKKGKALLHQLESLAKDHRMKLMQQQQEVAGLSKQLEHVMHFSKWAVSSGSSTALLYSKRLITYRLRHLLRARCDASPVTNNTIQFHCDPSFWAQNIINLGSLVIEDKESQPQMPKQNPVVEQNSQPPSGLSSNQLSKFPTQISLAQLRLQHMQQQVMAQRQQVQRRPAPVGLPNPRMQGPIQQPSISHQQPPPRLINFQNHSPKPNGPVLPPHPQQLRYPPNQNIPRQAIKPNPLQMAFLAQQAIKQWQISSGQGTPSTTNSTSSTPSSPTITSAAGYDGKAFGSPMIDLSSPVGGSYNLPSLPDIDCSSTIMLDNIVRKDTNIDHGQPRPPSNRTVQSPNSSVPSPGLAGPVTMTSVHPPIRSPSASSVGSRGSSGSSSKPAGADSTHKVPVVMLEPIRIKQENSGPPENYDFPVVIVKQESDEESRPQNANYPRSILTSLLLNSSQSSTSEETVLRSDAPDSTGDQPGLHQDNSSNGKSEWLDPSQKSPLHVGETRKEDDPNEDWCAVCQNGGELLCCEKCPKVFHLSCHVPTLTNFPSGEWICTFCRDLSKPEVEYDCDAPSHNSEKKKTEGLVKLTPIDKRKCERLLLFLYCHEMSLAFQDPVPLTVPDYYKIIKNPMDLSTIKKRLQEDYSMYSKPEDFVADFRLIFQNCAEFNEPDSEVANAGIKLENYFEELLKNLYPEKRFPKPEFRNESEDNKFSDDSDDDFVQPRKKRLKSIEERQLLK
Conditions: Compound concentration 20.0 uM

Row | Structure (SMILES) | ΔTm
1 | CCn1c(=O)c(C)cn(Cc2nnc(-c3ccc(F)c(OC)c3F)s2)c1=O | -0.83 °C
2 | Cc1c(F)c(N)cc(C(=O)Nc2cc(-n3cc(C(=O)NCCCN4CCOCC4)nn3)ccc2N2CCN(C)CC2)c1Cl | -0.56 °C
3 | N[C@@H](CCCCNC(=O)OCc1ccc([N+](=O)[O-])cc1)C(=O)N1CCCC1 | -0.07 °C
4 | O=C(C1CC1)N1CC[C@@H](Cc2n[nH]c(=O)n2-c2ccc(-c3ccc4occc4c3)cc2)C1 | -1.14 °C and -0.89 °C
5 | CN(CCC(Oc1ccc(-c2ccccc2)cc1)c1ccc(F)cc1)CC(=O)O (stereo not given) | -0.18 °C
6 | O=C(Oc1cccc(F)c1OC(=O)c1cccc(O)c1)c1cccc(O)c1 | 1.67 °C
7 | N=C(N)SCc1ccc(CN2C(=O)C(=O)c3cc(C(F)(F)F)ccc32)cc1 | 0 °C
8 | Cc1ccnc(NS(=O)(=O)c2ccc(NC(=O)Nc3ccc(S(=O)(=O)Nc4nccc(C)n4)cc3)cc2)n1 | 2.1 °C
9 | COCc1nc(C(F)(F)F)[nH]c1-c1cc(C(=O)N2CC(c3ccc(C#N)cc3)C2)c(C)cc1C | -1.79 °C
10 | Cn1nc(C(C)(C)C)cc1C(=O)NC(Cc1cccc(Cl)c1)C(=O)NCC#N (stereo not given) | 0.74 °C
11 | COc1cccc(OC)c1S(=O)(=O)Nc1noc2cc(Cn3cccn3)cc(OC)c12 | -1.5 °C
12 | CNC(=O)Cn1cc(-c2ccc3c(c2)[C@H](F)C[C@]32NC(=O)N(CC(=O)N(Cc3ccc(F)cc3)[C@@H](C)C(F)(F)F)C2=O)cn1 | -1.4 °C
13 | Cc1ccc([N+](=O)[O-])cc1S(=O)(=O)N(C)C | -0.39 °C
14 | Nc1ccc(-c2cccs2)cc1NC(=O)c1ccc(NC=O)cc1 | 1.27 °C
15 | CCCN(CCC)c1ccc(C=O)cc1Br | -0.42 °C
16 | O=C(O)c1cccc(-c2ccc(-c3cn(C(=O)N4CCCCC4Cc4ccccc4)nn3)cc2)c1 (stereo not given) | -0.34 °C
17 | CC(=O)N[C@@H](CC(C)C)C(=O)N[C@@H](CCC(=O)O)C(=O)N[C@@H](Cc1cnc[nH]1)C(=O)N[C@H](C=O)CC(=O)O (Ac-LEHD-aldehyde) | -0.81 °C
18 | Cc1cc(N2C[C@@H](C)N[C@@H](C)C2)ncc1-c1ccc(-c2nc3c(ccn3C)c(=O)[nH]2)cc1 | 0.61 °C
19 | O=c1[nH]c(N2CCC3(CC2)CN(CCO)c2cc(F)cc(F)c23)nc2c1CCCC2 | -1.21 °C
20 | COc1cc2c(cc1-c1c(C)noc1C)[nH]c1nc(C)nc(-c3ccnc4ccccc34)c12 | -0.1 °C

Row | Structure (SMILES) | ΔTm
21 | O=S(=O)(O)c1ccc2cc(/N=N/c3cc(S(=O)(=O)O)c4cccnc4c3O)ccc2c1 | -1.13 °C
22 | O=C(c1cc(Cc2n[nH]c(=O)c3ccccc23)ccc1F)N1CCN(C(=O)C2CC2)CC1 | -1.81 °C
23 | CS(=O)(=O)N1CCN(C(=O)c2cnc3ccc(F)cc3c2-c2ccc(C3(C#N)CC3)cc2)CC1 | 0.3 °C
24 | CN1CCN2c3c(cccc31)[C@@H]1CN(CCCC(=O)c3ccc(F)cc3)CC[C@@H]12 | 0.32 °C
25 | CC(=O)N[C@@H](C)C(=O)N[C@@H](CCC(=O)O)C(=O)N[C@H](C(=O)N[C@@H](C=O)CC(=O)O)C(C)C | -0.66 °C
26 | O=C(COc1ccc(-c2oc3cc(O)c(C(=O)O)cc3c2C#Cc2cccc(Cl)c2)cc1)NC1CC1 | -0.84 °C
27 | Nc1ncnc2c1ncn2[C@@H]1O[C@H](C(=O)N2CCN(CC(=O)Nc3cccc4c3CNC4=O)CC2)[C@@H](O)[C@H]1O | -0.61 °C
28 | CCCCN(Cc1ccc(C(=O)NO)cc1)C(=O)Nc1ccccc1 | -1.23 °C
29 | OC[C@H]1O[C@@H](c2ccc(F)c(Cc3cc4ccccc4s3)c2)[C@H](O)[C@@H](O)[C@@H]1O | -0.42 °C
30 | COc1cc(-c2cn(C)c(=O)c3cnccc23)cc(OC)c1CN(C)CC(=O)NCCOCCOCCNc1cccc2c1C(=O)N(C1CCC(=O)NC1=O)C2=O (stereo not given) | -0.75 °C
31 | CCCC[C@@H](C=O)NC(=O)[C@H](CC(C)C)NC(=O)[C@H](CC(C)C)NC(C)=O (Ac-Leu-Leu-[Nle]-aldehyde) | -1.21 °C
32 | Cc1cc(C)c(CNC(=O)c2cc(-c3ccc(N4CCN(C)CC4)nc3)cc3c2c(C)cn3C(C)C)c(=O)[nH]1 | -0.72 °C
33 | C=CC(=O)Nc1cccc(-c2c[nH]cc2CN(C)CCN)c1 | -1.19 °C
34 | CC(=O)N[C@@H](Cc1ccc(O)cc1)C(=O)N[C@H](C(=O)N[C@@H](C)C(=O)N[C@@H](CC(=O)O)C(=O)COC(=O)c1c(C)cccc1C)C(C)C | -0.84 °C
35 | CC(=Cc1cc(C)ccc1C=C(C)C(=O)NC(=N)N)C(=O)N=C(N)N | -3.05 °C
36 | Cc1cc(C(=O)N2CCN(C3CN(C(=O)c4ccc(-c5ccccc5)cc4)C3)CC2)no1 | -0.09 °C
37 | CCC[C@H]1CNCc2c1[nH]c(=O)c(C#N)c2N1CCC2(CC1)CC2 | -1.34 °C
38 | CN(CCOc1ccc(-c2ccc3c(c2)OCO3)cc1C(C)(C)C)CC(=O)O | -0.19 °C
39 | Cc1ccc(NC2=CC(=O)c3sc(C)nc3C2=O)cc1 | -1.44 °C
40 | CNCCC(Oc1ccccc1OC)c1ccccc1 (stereo not given) | 0.03 °C

Source: ChEMBL document CHEMBL5724796, “Tm Shift (DSF) assay results for EUbOPEN Chemogenomics Library” (2024)
